Tests used:
[1] = system: P. berghei liver stage (PbLuc); set-up: species or system HepG2-A16-CD81; P. berghei luciferase sporozoite infection of hepatocytes, liver stage luminescence; conditions: inhibitor; for PbLuc primary screen (10uM): inhibition % (n=1): 48 h
[2] = system: HepG2-A16-CD81 hepatocytes; set-up: Uninfected hepatocyte viability, CellTiter-Glo luminescence; conditions: cytotoxicity primary screen, inhibitor

Structure (SMILES): Cc1[nH]c2cc(C3CCN(Cc4ccccc4F)C3)nn2c(=O)c1C (stereo not drawn) [DDD01060615]
- PbLuc primary screen (10uM): inhibition % (n=1) [1]: 61.7%
- PbLuc primary screen (2uM): inhibition % (n=1) [1]: 28.64%
- HepG2 toxicity primary screen (10uM): inhibition % (n=1) [2]: 5.52%

Structure (SMILES): COCC(=O)Nc1[nH]nc2c1c(C)nn2Cc1cccc(OC)c1 [DDD01063147]
- PbLuc primary screen (10uM): inhibition % (n=1) [1]: -14.8%
- PbLuc primary screen (2uM): inhibition % (n=1) [1]: 27.76%
- HepG2 toxicity primary screen (10uM): inhibition % (n=1) [2]: -11.7%

Structure (SMILES): Cc1nc(N2CCCC2)ncc1-c1cc(=O)n2ncnc2[nH]1 [DDD01038581]
- PbLuc primary screen (10uM): inhibition % (n=1) [1]: 16.8%
- PbLuc primary screen (2uM): inhibition % (n=1) [1]: 10.62%
- HepG2 toxicity primary screen (10uM): inhibition % (n=1) [2]: 10.6%

Structure (SMILES): Fc1cccc(C2=NN=CC2=C2NC(CN3CCOCC3)=NO2)c1 [DDD01244908]
- PbLuc primary screen (10uM): inhibition % (n=1) [1]: 13.7%
- PbLuc primary screen (2uM): inhibition % (n=1) [1]: 24.36%
- HepG2 toxicity primary screen (10uM): inhibition % (n=1) [2]: -7.58%

Structure (SMILES): COc1cccc(Cn2nc(C)c3c(NC(=O)C(C)OC)[nH]nc32)c1 (stereo not drawn) [DDD01063202]
- PbLuc primary screen (10uM): inhibition % (n=1) [1]: 39.7%
- PbLuc primary screen (2uM): inhibition % (n=1) [1]: -10.78%
- HepG2 toxicity primary screen (10uM): inhibition % (n=1) [2]: -2.03%

Structure (SMILES): CCn1[nH]cc2nc(-c3cc4c(cc3OC)OCO4)nc1-2 [DDD01244413]
- PbLuc primary screen (10uM): inhibition % (n=1) [1]: -7.2%
- PbLuc primary screen (2uM): inhibition % (n=1) [1]: 27.42%
- HepG2 toxicity primary screen (10uM): inhibition % (n=1) [2]: -2.99%

Structure (SMILES): CC(NC(=O)CCC1=NC(=C2N=CN=N2)NO1)c1ccc(F)cc1F (stereo not drawn) [DDD01068293]
- PbLuc primary screen (10uM): inhibition % (n=1) [1]: 33.4%
- PbLuc primary screen (2uM): inhibition % (n=1) [1]: -26.534%
- HepG2 toxicity primary screen (10uM): inhibition % (n=1) [2]: -2.05%

Structure (SMILES): Cc1[nH]c2cc(C3CCN(Cc4cccc(F)c4F)C3)nn2c(=O)c1C (stereo not drawn) [DDD01270135]
- PbLuc primary screen (10uM): inhibition % (n=1) [1]: 90.4%
- PbLuc primary screen (2uM): inhibition % (n=1) [1]: 18.8%
- HepG2 toxicity primary screen (10uM): inhibition % (n=1) [2]: 0.333%

Structure (SMILES): Cc1[nH]n(C2CCS(=O)(=O)C2)c(=O)c1CCc1ccccc1 (stereo not drawn) [DDD01026977]
- PbLuc primary screen (10uM): inhibition % (n=1) [1]: 5.33%
- PbLuc primary screen (2uM): inhibition % (n=1) [1]: -33.83%
- HepG2 toxicity primary screen (10uM): inhibition % (n=1) [2]: -50.25%

Structure (SMILES): Cn1nc(C2CC2)c(-c2ccc3c(c2)OCO3)c1N [DDD01074640]
- PbLuc primary screen (10uM): inhibition % (n=1) [1]: 16.5%
- PbLuc primary screen (2uM): inhibition % (n=1) [1]: 58.6%
- HepG2 toxicity primary screen (10uM): inhibition % (n=1) [2]: -47.475%

Structure (SMILES): Cc1ccccc1CN(C)C(=O)CCC1=NC(=C2N=CN=N2)NO1 [DDD01062116]
- PbLuc primary screen (10uM): inhibition % (n=1) [1]: 13.7%
- PbLuc primary screen (2uM): inhibition % (n=1) [1]: 27.4706%
- HepG2 toxicity primary screen (10uM): inhibition % (n=1) [2]: -42.09%

Structure (SMILES): Cc1nsc(N2CCCN(CC(=O)N(C)C3CC3)CC2)n1 [DDD01066804]
- PbLuc primary screen (10uM): inhibition % (n=1) [1]: 68.5%
- PbLuc primary screen (2uM): inhibition % (n=1) [1]: -11.55%
- HepG2 toxicity primary screen (10uM): inhibition % (n=1) [2]: -3.98%

Structure (SMILES): CCc1c(C)nn2c(=O)cc(C3CCN(C(=O)c4ccn(C)n4)C3)[nH]c12 (stereo not drawn) [DDD01056907]
- PbLuc primary screen (10uM): inhibition % (n=1) [1]: 3.623%
- PbLuc primary screen (2uM): inhibition % (n=1) [1]: -25.98%
- HepG2 toxicity primary screen (10uM): inhibition % (n=1) [2]: 7.915%

Structure (SMILES): CCc1c(C)nn2c(=O)cc(C3CCN(C(=O)C4CC4)C3)[nH]c12 (stereo not drawn) [DDD01057056]
- PbLuc primary screen (10uM): inhibition % (n=1) [1]: 26.6%
- PbLuc primary screen (2uM): inhibition % (n=1) [1]: 11.53%
- HepG2 toxicity primary screen (10uM): inhibition % (n=1) [2]: 1.97%

Structure (SMILES): Cc1ccc(S(=O)(=O)Cc2noc([C@@H]3C[C@@H](O)CN3C(C)C)n2)cc1 [DDD01025534]
- PbLuc primary screen (10uM): inhibition % (n=1) [1]: 44.5%
- PbLuc primary screen (2uM): inhibition % (n=1) [1]: 0.1961%
- HepG2 toxicity primary screen (10uM): inhibition % (n=1) [2]: 0.317%

Structure (SMILES): CCn1[nH]cc2nc(-c3cc(OC)c(OC)cc3OC)nc1-2 [DDD01254934]
- PbLuc primary screen (10uM): inhibition % (n=1) [1]: 26.5%
- PbLuc primary screen (2uM): inhibition % (n=1) [1]: 13.04%
- HepG2 toxicity primary screen (10uM): inhibition % (n=1) [2]: -2.61%

Structure (SMILES): COc1cc2c(cc1-c1nc3c[nH]n(C)c-3n1)OCO2 [DDD01248770]
- PbLuc primary screen (10uM): inhibition % (n=1) [1]: 28.7%
- PbLuc primary screen (2uM): inhibition % (n=1) [1]: 21.97%
- HepG2 toxicity primary screen (10uM): inhibition % (n=1) [2]: -8.9%

Structure (SMILES): COCCCC(=O)N1CC(=O)Nc2cc(Br)ccc21 [DDD01075689]
- PbLuc primary screen (10uM): inhibition % (n=1) [1]: -20.4%
- PbLuc primary screen (2uM): inhibition % (n=1) [1]: 22.41%
- HepG2 toxicity primary screen (10uM): inhibition % (n=1) [2]: 5.89%

Structure (SMILES): CCc1cc(=O)n2nc(C3CCN(C(=O)c4ccccn4)CC3)cc2[nH]1 [DDD01057364]
- PbLuc primary screen (10uM): inhibition % (n=1) [1]: -2.695%
- PbLuc primary screen (2uM): inhibition % (n=1) [1]: 26.22%
- HepG2 toxicity primary screen (10uM): inhibition % (n=1) [2]: 2.29%

Structure (SMILES): CCc1cc(=O)n2nc(C3CCCN3C(=O)c3ccccn3)cc2[nH]1 (stereo not drawn) [DDD01057178]
- PbLuc primary screen (10uM): inhibition % (n=1) [1]: 18.85%
- PbLuc primary screen (2uM): inhibition % (n=1) [1]: -15.38%
- HepG2 toxicity primary screen (10uM): inhibition % (n=1) [2]: -0.805%

Structure (SMILES): CCc1cc(=O)n2nc(C3CCN(C(=O)c4cccnc4)CC3)cc2[nH]1 [DDD01057176]
- PbLuc primary screen (10uM): inhibition % (n=1) [1]: 13.3%
- PbLuc primary screen (2uM): inhibition % (n=1) [1]: -5.593%
- HepG2 toxicity primary screen (10uM): inhibition % (n=1) [2]: 7.09%

Structure (SMILES): COCCC(=O)N1CCC(c2cc(=O)n(C)[nH]2)C1 (stereo not drawn) [DDD01060470]
- PbLuc primary screen (10uM): inhibition % (n=1) [1]: 0.301%
- PbLuc primary screen (2uM): inhibition % (n=1) [1]: 15.3%
- HepG2 toxicity primary screen (10uM): inhibition % (n=1) [2]: -23.1%

Structure (SMILES): CCc1c(C)[nH]c2cc(C3CCN(Cc4ccccc4F)C3)nn2c1=O (stereo not drawn) [DDD01270117]
- PbLuc primary screen (10uM): inhibition % (n=1) [1]: 85.9%
- PbLuc primary screen (2uM): inhibition % (n=1) [1]: 29.7326%
- HepG2 toxicity primary screen (10uM): inhibition % (n=1) [2]: 1.7%

Structure (SMILES): CCC(CO)N(Cc1cccnc1)C(=O)c1ccc(C(F)(F)F)[nH]c1=O (stereo not drawn) [DDD01253913]
- PbLuc primary screen (10uM): inhibition % (n=1) [1]: -28.9%
- PbLuc primary screen (2uM): inhibition % (n=1) [1]: 20.89%
- HepG2 toxicity primary screen (10uM): inhibition % (n=1) [2]: -1.12%

Structure (SMILES): CN(CCCc1ccccc1)C(=O)CCC1=NC(=C2N=CN=N2)NO1 [DDD01062165]
- PbLuc primary screen (10uM): inhibition % (n=1) [1]: 22%
- PbLuc primary screen (2uM): inhibition % (n=1) [1]: -4.851%
- HepG2 toxicity primary screen (10uM): inhibition % (n=1) [2]: -44.845%

Structure (SMILES): Cc1cc(=O)n2nc(C3CCN(C(=O)c4ccccn4)CC3)cc2[nH]1 [DDD01057174]
- PbLuc primary screen (10uM): inhibition % (n=1) [1]: 7.55%
- PbLuc primary screen (2uM): inhibition % (n=1) [1]: -10.49%
- HepG2 toxicity primary screen (10uM): inhibition % (n=1) [2]: -3.3635%

Structure (SMILES): CCC(=O)Nc1[nH]nc2c1c(C)nn2Cc1cccc(OC)c1 [DDD01063148]
- PbLuc primary screen (10uM): inhibition % (n=1) [1]: -31%
- PbLuc primary screen (2uM): inhibition % (n=1) [1]: 15.82%
- HepG2 toxicity primary screen (10uM): inhibition % (n=1) [2]: -9.24%

Structure (SMILES): Cc1[nH]n(C2CCS(=O)(=O)C2)c(=O)c1Cc1ccccc1 (stereo not drawn) [DDD01026976]
- PbLuc primary screen (10uM): inhibition % (n=1) [1]: 36.9%
- PbLuc primary screen (2uM): inhibition % (n=1) [1]: -17.38%
- HepG2 toxicity primary screen (10uM): inhibition % (n=1) [2]: -44.6%

Source: publication PMC7155171, “Probing the Open Global Health Chemical Diversity Library for Multistage-Active Starting Points for Next-Generation Antimalarials” (ACS Infectious Diseases, 2020)
